Bioassay records from PubChem.
HCV NS3h FP: HCV NS3 helicase inhibitors, primary screen, biochemical, fluorescence polarization, ChemBridge library; actives 1.6% (n = 16,000); AID 687043, 2013; Hepatitis C virus NS3 helicase; inhibition, % at 100 µM; NS3h Cy5-dT15 DNA binding;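 active = inhibition above the average over every tested compound plus 3 SD, cut at about 40% in these data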
Cy5 interf NS3h: Cy5 fluorescence quenchers or enhancers, artefact control for HCV NS3 helicase inhibitor project, biochemical, ChemBridge library, Cy5 readout | actives 6% (n = 16,000) | fluorescence interference ratio at 100 µM | Cy5-dT15 DNA with NS3h, fluorescence interference; actives lie on both sides; signal over control mean, under 1 quenches;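 active = compound fluorescence over control fluorescence at most 0.8, a quencher, or at least a set upper limit, an enhancer; inactive = ratio between 0.8 and the set upper limit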
Active calls of the source: *. Most compounds without a hit are left out; they make up all but 6.8% or so of the library.

SMILES	HCV NS3h FP	Cy5 interf NS3h
COc1cc(/C=N\N2CCN(Cc3cccc4ccccc34)CC2)cc(OC)c1O	14	1
O=C(Nc1ccccc1)Nc1nnc(-c2ccccc2)s1	7	1.1
Cc1ccccc1NC(=O)c1c(NC(=O)C(Cl)(Cl)Cl)sc2c1CCC2	13	0.68*
CCN1C(=O)/C(=C\c2cccc(C(F)(F)F)c2)SC1=S	10	0.71*
O=c1c2c(nc3cc(-c4cccc(Cl)c4)[nH]n13)CCS2	-51	0.72*
CCN(Cc1ccccc1)C(=O)c1cc(C(=O)OC)cc([N+](=O)[O-])c1	9	0.66*
O=C(O)CCCc1nc2ccccc2s1	-5	1
O=C1NN(c2ccc(Br)cc2)C(=O)/C1=C\c1ccc(-c2cccc(C(=O)O)c2)o1	23	0.93
CC(C)(C)c1cc(C(C)(C)C)c2nc(-c3ccccc3O)oc2c1O	19	1.1
Cc1ccc(S(=O)(=O)N2CCN(S(=O)(=O)c3ccc(C)cc3)C2c2ccc(N(C)C)cc2)cc1	14	0.94
O=C1/C(=C/C(Cl)=C/c2ccc([N+](=O)[O-])cc2)SC(=S)N1c1ccc(O)cc1	3	1
COC(=O)c1cc(NC(=O)c2ccc(C)c([N+](=O)[O-])c2)cc(C(=O)OC)c1	6	1.1
CCCC1(O)CC(c2cc(OC)ccc2OC)NC(c2cc(OC)ccc2OC)C1C (stereo unspecified)	-18	1
O=C(Nc1ccccc1C(F)(F)F)c1cnn2c(C(F)(F)F)cc(-c3ccccc3)nc12	12	1.1
COC(=O)C1=C(C)N=c2s/c(=C\c3ccc(F)cc3)c(=O)n2C1c1ccccc1 (stereo unspecified)	4	0.99
COc1ccc(C(=O)/C=C/Nc2ccccc2F)cc1	35	1
O=C(CSc1cc(Cl)ccc1Cl)Nc1cccc(C(F)(F)F)c1	-4	0.89
Cc1ccc(N2CN=C(c3ccccc3)NC2=S)cc1	14	0.75*
CCOc1cc(OCC)cc(C(=O)Nc2ccc(F)cc2)c1	20	1
COC(=O)C1=C(C)NC(=O)NC1c1ccc(OC(C)C)cc1 (stereo unspecified)	3	1
COc1ccccc1NC(=O)/C(=C/c1ccccc1)c1ccccc1	1	1.1
O=C(CC1S/C(=N/N=C\c2ccccc2)NC1=O)Nc1ccccc1F (stereo unspecified)	-8	1.2*
O=C1NC(=S)NC(=O)C1=Cc1ccc(O)c(Cl)c1	45*	1
Cc1cccc(N2C(=O)S/C(=C\c3ccccc3)C2=O)c1	23	1
COc1ccc(/C(C)=N\N=C2/NC(=O)C(CC(=O)Nc3cc(Cl)ccc3Cl)S2)cc1 (stereo unspecified)	10	1.2*
SMILES	HCV NS3h FP	Cy5 interf NS3h
COc1ccc(N(CC(=O)Nc2ccc(Cl)cc2)S(=O)(=O)c2ccc(C)cc2)cc1	5	1
O=C1C(Nc2ccc(F)cc2)=CC(c2ccccc2[N+](=O)[O-])N1c1ccc(F)cc1 (stereo unspecified)	7	1.1
Cn1c(/C=C/c2ccco2)nc2ccccc21	4	0.97
Cc1ccc(NS(=O)(=O)c2ccc(C)c([N+](=O)[O-])c2)cc1	19	0.86
COc1ccc(S(=O)(=O)N(CC(=O)Nc2cccc3ccccc23)c2ccc(C)cc2)cc1OC	28	0.68*
CC(=O)c1ccc(N2CCN(C3CC(=O)N(c4ccc(C)cc4)C3=O)CC2)cc1 (stereo unspecified)	5	1
O=C(Nc1c(F)cc(F)cc1Br)c1nc2nc(-c3ccccc3)cc(C(F)(F)F)n2n1	13	0.71*
CCc1nnc(NS(=O)(=O)c2ccc(NC(=S)NC(=O)/C=C/c3ccc(C(C)C)cc3)cc2)s1	44*	0.92
CCOc1ccc2c(c1)-c1c(ssc1=S)C(C)(C)N2C(=O)CSc1nnc(N)s1	4	1.1
O=C(CCC(=O)OCC(F)(F)C(F)F)Nc1nc2ccccc2s1	8	0.71*
CCOc1ccccc1NC(=O)c1c(NC(=O)C(F)(F)F)sc2c1CCCCC2	33	1.2*
COc1cc(/C=c2\sc3nc4ccccc4n3c2=O)ccc1OCCOc1ccc(C(C)(C)C)cc1	1	1
COc1ccc(/C=C(\C#N)C(=O)O)cc1	4	1.2
COc1cc(/C=N/n2nnnc2N)ccc1OCc1ccc(F)cc1	10	0.77*
CS(=O)(=O)N1CCN(C(=O)c2ccccc2F)CC1	8	0.7*
CN(C1=NS(=O)(=O)c2cc([N+](=O)[O-])ccc21)c1ccccc1	-2	0.89
Cc1ccc(N2C(=O)CC(N3CCOCC3)C2=O)cc1 (stereo unspecified)	1	1
O=C(CCN1C(=O)/C(=C/c2cccs2)SC1=S)Nc1nc2ccccc2s1	14	0.71*
O=C(Nc1nc2ccccc2n1Cc1ccc(Cl)cc1)c1ccc(Cl)cc1	-2	1.1
O=C(Nc1ccc(C(=O)O)cc1)/C(=C/c1cccc([N+](=O)[O-])c1)NC(=O)c1ccccc1	1	0.97
Cc1ccc(C(=O)Nc2nc(-c3ccccc3)cs2)cc1[N+](=O)[O-]	10	1
O=C1NC(=Nc2ccccc2)S/C1=C/c1ccc(O)cc1	8	1.3*
Cc1cc(=O)[nH]c(Nc2nc(C)c3cccc(C)c3n2)n1	36	1.1
CCOC(=O)c1ccc(N2NC(=O)/C(=C/c3cccc(I)c3)C2=O)cc1	20	0.79*
Cc1ccc(N2C(=O)CC(N3CCSCC3)C2=O)cc1 (stereo unspecified)	27	0.91
SMILES	HCV NS3h FP	Cy5 interf NS3h
CCOc1ccc(C(=O)Nc2cccc([N+](=O)[O-])c2)cc1Cl	2	0.57*
Cc1ccc(N2CC(C(=O)Nc3ccccc3Br)CC2=O)cc1 (stereo unspecified)	12	1.1
O=C(OCCC1(c2ccccc2)C(=O)c2ccccc2C1=O)c1ccc(Cl)cc1	8	0.95
O=C(NC(=S)Nc1ccc(S(=O)(=O)Nc2nccs2)cc1)c1sc2ccccc2c1Cl	26	0.92
CCOc1ccc(C(=O)Nc2ccc(N3CCOCC3)c(Cl)c2)cc1Cl	10	0.98
Cc1ccc(OCC(=O)Nc2cc(Cl)cc(Cl)c2)cc1C	27	1
O=C(COc1ccccc1Cl)Nc1ccc(Br)cc1C(=O)O	1	1
O=C(Nc1ccc2oc(-c3cccc4c(Br)cccc34)nc2c1)c1ccccc1[N+](=O)[O-]	-5	0.97
COC(=O)C(C)Oc1cc2oc(=O)cc(-c3ccccc3)c2cc1Cl (stereo unspecified)	12	0.89
Cc1ccc(NC(=O)/C(=C/c2ccccc2)c2ccccc2)cc1C	14	0.65*
CC(=O)c1ccc(N2C(=O)c3ccccc3C2=O)cc1	8	1
COc1ccc(N(CC(=O)Nc2ccc(Cl)cc2)S(C)(=O)=O)c(OC)c1	1	0.87
CCOc1cc(C=O)cc(I)c1OCc1ccccc1Cl	9	0.64*
O=[N+]([O-])c1ccc(C=Nc2ccc(Cl)c([N+](=O)[O-])c2)s1	-3	0.95
COc1cc(C=O)ccc1OC(=O)c1cc(OC)c(OC)c(OC)c1	0	0.67*
CCOC(=O)C1=C(C)N=c2s/c(=C/c3ccc(I)o3)c(=O)n2C1c1ccccc1OC (stereo unspecified)	13	0.73*
COc1cc(/C=C2\NC(=S)NC2=O)c([N+](=O)[O-])cc1OC	-20	0.51*
Cc1ccc(N2C(=O)CC(SCc3ccccc3)C2=O)cc1 (stereo unspecified)	6	1
